Assay results: PubChem BioAssay (NCATS)
Records with an inconclusive call do not appear. The source made the active and inactive calls. The call rests on the fitted dose curve; in most records, active means well fitted inhibition curve with a large enough effect; inconclusive means small, poorly fitted or top-dose-only effect; inactive means flat fitted curve, though single readings scatter.

What was measured:
[1] = molecular target: Glutathione peroxidase 1 (Homo sapiens) (UniProt P07203); experiment: Primary qHTS Assay for Inhibitors of Recombinant Selenoprotein Glutathione Peroxidase 1 (GPX1) (AID 1845191); further: nearly all actives have a fitted effect of over 65% in size; on activity, negative = inhibition: on the % scale 0 is the no-effect control and ±100 the full control effect
Summary of the method: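 10 nM GPX1 + cpd, 30 min RT; start w/ 1 mM GSH, 0.5 mM cumene hydroperoxide, 0.5 mM NADPH, 100 nM GR, 0.01% BSA; buffer 50 mM Tris-HCl pH 7.5, 2 mM EDTA, 150 mM NaCl; Fl 340/450, 0 & 15 min.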

[2] = molecular target: Phospholipid hydroperoxide glutathione peroxidase GPX4 (Homo sapiens) (UniProt P36969); experiment: Primary qHTS Assay for Inhibitors of Recombinant Selenoprotein Glutathione Peroxidase 4 (GPX4) (AID 1845192); further: nearly all actives have a fitted effect of over 65% in size; on activity change, negative = inhibition: series mostly up to about 50 µM; on the % scale 0 is the no-effect control and ±100 the full control effect
Summary of the method: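 NADPH consumption, followed by fluorescence at 340/450 nm between 0 and 15 min, reports GPX4 activity via coupled glutathione reductase (100 nM). Enzyme 200 nM was pre-exposed to compound 30 min; 0.5 mM cumene hydroperoxide and 1 mM GSH served as substrates.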

[3] = molecular target: Luciferin 4-monooxygenase (Photinus pyralis) (UniProt P08659); experiment: Primary firefly luciferase (FLuc) qHTS assay for identification of artifact compounds. (AID 1845220); further: nearly all actives have a fitted effect of over 60% in size;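 on activity change, negative = inhibition: series mostly up to about 54 µM; plate controls were DMSO vehicle for no effect and no enzyme for full effect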
Summary of the method: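 Cell-free, 1536-well qHTS. Buffer pH 7.6 with 0.01% Tween-20 and 0.05% BSA; 10 uM D-luciferin, 10 uM ATP; 10 nM P. pyralis luciferase; luminescence after 5 min.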

Sequence of Glutathione peroxidase 1 (Homo sapiens) (P07203 whole entry, looked up): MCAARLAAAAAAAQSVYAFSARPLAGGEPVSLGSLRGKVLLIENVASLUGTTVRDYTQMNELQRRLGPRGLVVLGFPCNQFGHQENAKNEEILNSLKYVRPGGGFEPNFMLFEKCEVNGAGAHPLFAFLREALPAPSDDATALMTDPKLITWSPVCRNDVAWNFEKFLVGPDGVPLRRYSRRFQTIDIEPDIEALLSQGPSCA
Sequence of Phospholipid hydroperoxide glutathione peroxidase GPX4 (Homo sapiens) (P36969 whole entry, looked up): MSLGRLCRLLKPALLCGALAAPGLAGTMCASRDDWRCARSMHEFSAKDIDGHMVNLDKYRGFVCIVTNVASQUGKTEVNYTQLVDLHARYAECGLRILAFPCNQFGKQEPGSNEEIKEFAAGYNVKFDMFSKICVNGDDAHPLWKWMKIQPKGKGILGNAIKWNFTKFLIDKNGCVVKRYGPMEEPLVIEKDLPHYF

C[C@@H]1CC[C@]2(C(=O)O)CC[C@]3(C)C(=CCC4[C@]5(C)C(CC[C@]43C)C(C)(C)[C@@H](O)[C@H](O)[C@@H]5O)C2[C@]1(C)O (stereo partly drawn)
inactive: Potency [1] | Potency [2] | Potency [3]

C[C@]12C=CC(=O)C=C1CC[C@@H]1[C@@H]2[C@@H](O)C[C@@]2(C)[C@H]1CC[C@]2(O)C(=O)COC(=O)CCC(=O)O
inactive: Potency [1] | Potency [2] | Potency [3]

C[C@H]1CN(C[C@H](Cc2ccccc2)C(=O)NCC(=O)O)CC[C@@]1(C)c1cccc(O)c1
inactive: Potency [1] | Potency [2] | Potency [3]

Cc1nc2c(-c3cnc(N)nc3)nc(N3CCOCC3)nc2n1C(C)C
inactive: Potency [1] | Potency [2] | Potency [3]

O=c1c2cccnc2n(-c2cccc([N+](=O)[O-])c2)c(=O)n1Cc1ccncc1
inactive: Potency [1] | Potency [2] | Potency [3]

CC(=O)O[C@@H]1[C@H](O[C@@H]2O[C@H](CO)[C@@H](O)[C@H](O)[C@H]2O)[C@@H](O[C@@H]2O[C@@H](C)[C@H](O)[C@@H](O[C@@H]3O[C@H](CO)[C@@H](O)[C@H](O)[C@H]3O)[C@H]2O)[C@H](OC(=O)C23CCC4(C)C(=CCC5C6(C)CC(O)C(O[C@@H]7O[C@H](C(=O)O)[C@@H](O)[C@H](O)[C@H]7O)C(C)(C(=O)O)C6CCC54C)C2CC(C)(C)CC3O)O[C@@H]1C (stereo partly drawn)
inactive: outcome [1] inactive [at 9.52 µM] | activity change, negative = inhibition [2] 1.73% [at 9.73 µM] | outcome [3] inactive [at 11.6 µM]

CC1(C)CC2C(C1)C1(C)CCC13OC3(CO)C2O (stereo not drawn)
inactive: Potency [1] | Potency [2] | Potency [3]

C/C=C/C1=CC2=CC(=O)C(C)(O)C(OC(=O)c3c(C)cc(O)cc3O)C2CO1 (stereo not drawn)
inactive: Potency [1] | Potency [2] | Potency [3]

Cc1ccc(C(=O)Nc2ccc(Oc3cc4cnn(C)c4cc3-c3cn[nH]c3)c(F)c2)c(=O)n1-c1ccc(F)cc1
inactive: Potency [1] | Potency [2] | Potency [3]

CC(/C=C/C1(O)C(C)(C)CC(O)CC1(C)O)OC1OC(CO)C(O)C(O)C1O (stereo not drawn)
inactive: Potency [1] | Potency [2] | Potency [3]

O=C1NC(Cc2ccc(O)cc2)C(=O)N2CCCC12 (stereo not drawn)
inactive: Potency [1] | Potency [2] | Potency [3]

CC(=O)O[C@H]1[C@H](C)[C@@H](O)[C@H]2[C@@H]1C=C(C(=O)O)[C@H]1C[C@@H]3[C@H]([C@H]21)[C@H]1C(=O)O[C@@H]2CC[C@@]3(C)O[C@]1(O)[C@@H]2C
inactive: Potency [1] | Potency [2] | Potency [3]

O=S(=O)(NC1CCNCC1)c1cc(S(=O)(=O)c2ccccc2)ccc1C(F)(F)F
inactive: Potency [1] | Potency [2] | Potency [3]

CC[C@H]1OC(=O)[C@H](C)[C@@H](OC2C[C@@](C)(OC)[C@@H](O)[C@H](C)O2)[C@H](C)[C@@H](OC2O[C@H](C)C[C@H](NC)[C@H]2O)[C@](C)(O)C[C@@H](C)CN(C)[C@H](C)[C@@H](O)[C@]1(C)O (stereo partly drawn)
inactive: Potency [1] | Potency [2] | Potency [3]

O=C(O)CCc1cc2ccoc2cc1O[C@@H]1O[C@H](CO[C@@H]2OC[C@](O)(CO)[C@H]2O)[C@@H](O)[C@H](O)[C@H]1O
inactive: Potency [1] | Potency [2] | Potency [3]

COc1cc(/C=C/CO)ccc1O[C@@H]1O[C@H](CO)[C@@H](O)[C@H](O)[C@H]1O
inactive: Potency [1] | Potency [2] | Potency [3]

O=C(c1ccc(NS(=O)(=O)c2cccc3cccnc23)cc1)N1CCN(CC2CC2)CC1
inactive: Potency [1] | Potency [2] | Potency [3]

CC1C(=O)CC2C3C(O)CC(C(=O)O)C12CC3(C)C (stereo not drawn)
inactive: Potency [1] | Potency [2] | Potency [3]

CCOc1cc2ncc(C#N)c(Nc3ccc(OCc4ccccn4)c(Cl)c3)c2cc1NC(=O)/C=C/CN(C)C
inactive: Potency [1] | Potency [2] | Potency [3]

C[C@@H]1O[C@@H](O[C@H]2[C@H](OC(=O)C34CCC5(C)C(=CCC6C7(C)CC(O)C(O[C@@H]8O[C@H](C(=O)O)[C@@H](O)[C@H](O)[C@H]8O)C(C)(C(=O)O)C7CCC65C)C3CC(C)(C)CC4O)O[C@H](C)[C@@H](O)[C@@H]2O)[C@H](O)[C@@H](O[C@@H]2OC[C@](O)(CO)[C@H]2O[C@@H]2O[C@H](CO)[C@@H](O)[C@H](O)[C@H]2O)[C@H]1O (stereo partly drawn)
inactive: activity, negative = inhibition [1] -10.2% [at 9.52 µM] | activity change, negative = inhibition [2] -4.3% [at 9.73 µM] | activity change, negative = inhibition [3] -0.148% [at 11.6 µM]

O=C(NN1CCCCC1)c1nn(-c2ccc(Cl)cc2Cl)c(-c2ccc(C#Cc3ccc(C(F)(F)F)cc3)s2)c1CNS(=O)(=O)N1CCCC1
inactive: Potency [1] | Potency [2] | Potency [3]

N#CCc1ccc(O)cc1O[C@@H]1O[C@H](CO)[C@@H](O)[C@H](O)[C@H]1O
inactive: Potency [1] | Potency [2] | Potency [3]

CNC(=O)c1ccc2cc([C@@]3(O)CCn4cncc43)ccc2c1
inactive: Potency [1] | Potency [2] | Potency [3]

O=C1CC(c2ccc([N+](=O)[O-])cc2)=NN1c1ccccc1
inactive: Potency [1] | Potency [2] | Potency [3]

CCCCNC(=O)[C@@H]1Cc2ccccc2N1C(=O)[C@@H](N)CC
inactive: Potency [1] | Potency [2] | Potency [3]

CO[C@@H]1CC[C@H](OC[C@]2(COC(=O)c3ccc(C)[nH]3)[C@H](OC(C)=O)CC[C@@]3(C)[C@@H]4CC=C(C)[C@@H](C5=C(O)C(=O)OC5O)[C@]4(C)CC[C@@H]32)O[C@H]1C (stereo partly drawn)
inactive: Potency [1] | Potency [2] | Potency [3]
